# The source made the active and inactive calls. Entries that show only a call come without a potency. Unless noted, the call rests on the fitted dose curve; in most records, active means well fitted curve in the direction sought with a large enough effect in the repeat runs; inconclusive means weak or mixed curves; inactive means no such curve, though single readings can be large; an effect the other way counts as inactive or inconclusive.
# Columns and labels:
# [1] = qHTS assay to test for compound auto fluorescence at 535 nm (green) in HepG2 cells (AID 720675)
# [2] = qHTS assay to test for compound auto fluorescence at 590 nm (red) in HEK293 cell free culture (AID 720683)
# In short: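 Red-channel autofluorescence of compounds in culture medium (DMEM, 10% FBS), no cells, measured at 540/590 nm. Rose Bengal sodium is the reference fluorophore for equivalence.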
# [3] = qHTS assay to test for compound auto fluorescence at 460 nm (blue) in HepG2 cell free culture (AID 720685)
# In short: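 Compound (23 nL) or DMSO pinned into cell-free MEM with 10% FBS; blue fluorescence read at 405/460 nm excitation/emission, expressed as auto-fluorescence equivalency to triamterene.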
# [4] = qHTS assay to test for compound auto fluorescence at 535 nm (green) in HepG2 cell free culture (AID 720686)
# [5] = qHTS assay to test for compound auto fluorescence at 460 nm (blue) in HepG2 cells (AID 720687)
# In short: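 Blue-channel autofluorescence (Ex/Em 405/460 nm, triamterene-equivalent) was measured after 1 hr compound exposure at 37 C, 5% CO2. Cells were HepG2, plated overnight at 37 C in MEM plus 10% FBS.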
# [6] = qHTS assay for identifying genotoxic compounds that show differential cytotoxicity against isogenic chicken DT40 cell lines with known DNA damage response pathways - wild type cell line (AID 743012); further: nearly all actives have a fitted effect of over 60% in size; further: potency means the concentration at half of the fitted maximal effect
# In short: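 First, wild type DT40 cells were plated at 300 per well and equilibrated about 0.5 h at 37 C/5% CO2. Next, compounds in DMSO were added and exposure lasted 40 h. Finally, CellTiter-Glo was added for 30 min at room temperature and luminescence recorded.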
# [7] = qHTS assay for identifying genotoxic compounds that show differential cytotoxicity against isogenic chicken DT40 cell lines with known DNA damage response pathways - Rad54/Ku70 mutant cell line (AID 743015); further: nearly all actives have a fitted effect of over 60% in size; further: potency means the concentration at half of the fitted maximal effect
# [8] = qHTS assay to identify small molecule antagonists of the androgen receptor (AR) signaling pathway - cell viability counter screen (AID 743033; further: nearly all actives have a fitted effect of over 45% in size; further: potency means the concentration at half of the fitted maximal effect)
# [9] = target: Estrogen receptor (Homo sapiens) (UniProt P03372); assay: qHTS assay to identify small molecule agonists of the estrogen receptor alpha (ER-alpha) signaling pathway (AID 743075; calls by dose curve;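 further: HEK293 GripTite cells with ER-alpha and UAS-driven beta-lactamase reporter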; further: potency means the concentration at half of the fitted maximal effect)
# Sequence of Estrogen receptor (Homo sapiens) (P03372 whole entry, looked up): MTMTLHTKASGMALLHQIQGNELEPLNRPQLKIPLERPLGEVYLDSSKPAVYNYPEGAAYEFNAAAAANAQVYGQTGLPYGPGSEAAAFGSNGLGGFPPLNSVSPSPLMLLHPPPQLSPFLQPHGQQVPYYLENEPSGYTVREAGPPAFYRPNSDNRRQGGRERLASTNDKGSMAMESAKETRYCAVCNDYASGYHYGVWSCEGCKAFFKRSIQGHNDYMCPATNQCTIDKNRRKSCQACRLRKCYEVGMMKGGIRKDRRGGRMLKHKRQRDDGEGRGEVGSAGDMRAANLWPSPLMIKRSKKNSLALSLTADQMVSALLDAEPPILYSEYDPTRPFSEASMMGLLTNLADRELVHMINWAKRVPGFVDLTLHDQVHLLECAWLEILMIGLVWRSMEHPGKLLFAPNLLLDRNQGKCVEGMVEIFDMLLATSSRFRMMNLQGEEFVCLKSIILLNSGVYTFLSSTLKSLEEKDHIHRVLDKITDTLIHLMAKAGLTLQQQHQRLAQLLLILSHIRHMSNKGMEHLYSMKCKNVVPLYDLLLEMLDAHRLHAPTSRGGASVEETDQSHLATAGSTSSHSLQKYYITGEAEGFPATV
# [10] = target: Estrogen receptor (Homo sapiens) (UniProt P03372); assay: qHTS assay to identify small molecule agonists of the estrogen receptor alpha (ER-alpha) signaling pathway using the BG1 cell line (AID 743079); further: nearly all actives have a fitted effect of over 20% in size; further: potency means the concentration at half of the fitted maximal effect
# [11] = qHTS assay to identify small molecule antagonists of the estrogen receptor alpha (ER-alpha) signaling pathway using the BG1 cell line (AID 743080; calls by dose curve;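 further: BG1 cells stimulated with 17beta-estradiol alongside compound; series mostly up to about 70 µM; nearly all actives have a fitted effect of over 25% in size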)
# In short: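 Quantitative HTS on the Tox21 10K library: BG1 cells with endogenous ER-alpha and ERE-luciferase reporter, 17beta-estradiol stimulation, 21.5 h compound exposure, luminescence endpoint with parallel fluorescence cytotoxicity counter-read.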
# [12] = target: Aryl hydrocarbon receptor (Homo sapiens) (UniProt P35869); assay: qHTS assay to identify small molecule that activate the aryl hydrocarbon receptor (AhR) signaling pathway (AID 743085); further: nearly all actives have a fitted effect of over 15% in size; further: potency means the concentration at half of the fitted maximal effect;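 on activation: HG2L7.5c1 human HepG2 liver cells with stably integrated DRE-driven firefly reporter; series mostly up to about 70 µM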
# Sequence of Aryl hydrocarbon receptor (Homo sapiens) (P35869 whole entry, looked up): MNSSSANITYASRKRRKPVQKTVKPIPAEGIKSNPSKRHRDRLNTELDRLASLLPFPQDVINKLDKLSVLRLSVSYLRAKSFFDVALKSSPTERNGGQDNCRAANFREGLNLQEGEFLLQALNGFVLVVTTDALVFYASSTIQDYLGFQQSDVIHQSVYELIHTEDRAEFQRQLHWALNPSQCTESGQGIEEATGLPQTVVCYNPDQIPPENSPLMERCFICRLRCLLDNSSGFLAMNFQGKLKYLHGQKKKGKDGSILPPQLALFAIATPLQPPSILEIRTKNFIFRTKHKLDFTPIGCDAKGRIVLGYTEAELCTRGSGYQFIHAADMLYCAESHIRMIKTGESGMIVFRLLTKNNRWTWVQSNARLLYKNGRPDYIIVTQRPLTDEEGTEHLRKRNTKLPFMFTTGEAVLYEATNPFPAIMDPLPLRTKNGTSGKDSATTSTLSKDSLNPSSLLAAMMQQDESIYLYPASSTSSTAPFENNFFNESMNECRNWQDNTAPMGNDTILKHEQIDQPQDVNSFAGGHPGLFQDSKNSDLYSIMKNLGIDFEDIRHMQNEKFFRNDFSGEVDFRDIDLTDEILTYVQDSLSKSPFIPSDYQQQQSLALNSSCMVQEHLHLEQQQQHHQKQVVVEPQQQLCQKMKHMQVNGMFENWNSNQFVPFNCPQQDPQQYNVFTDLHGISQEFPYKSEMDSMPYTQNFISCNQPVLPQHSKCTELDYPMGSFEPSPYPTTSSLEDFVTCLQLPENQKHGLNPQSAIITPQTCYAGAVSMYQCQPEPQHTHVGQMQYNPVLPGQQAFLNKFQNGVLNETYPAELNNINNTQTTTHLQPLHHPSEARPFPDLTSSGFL
# In short: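 Compounds were tested in HepG2 hepatocellular carcinoma cells harbouring a stably integrated luciferase gene under control of 20 DREs. Increased reporter signal after 24 h treatment at 37C was taken as AhR activation.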
# [13] = target: Peroxisome proliferator-activated receptor gamma (Homo sapiens) (UniProt P37231); assay: qHTS assay to identify small molecule agonists of the peroxisome proliferator-activated receptor gamma (PPARg) signaling pathway (AID 743094; active means well fitted activation curve with a large enough effect in the signal ratio in the repeat runs, not every such curve was filed as active; inconclusive means weak or mixed curves, or effect the other way; inactive means no such curve, though single readings can be large or run the other way; the % refers to the signal ratio; further: potency means the concentration at half of the fitted maximal effect)
# Sequence of Peroxisome proliferator-activated receptor gamma (Homo sapiens) (P37231 whole entry, looked up): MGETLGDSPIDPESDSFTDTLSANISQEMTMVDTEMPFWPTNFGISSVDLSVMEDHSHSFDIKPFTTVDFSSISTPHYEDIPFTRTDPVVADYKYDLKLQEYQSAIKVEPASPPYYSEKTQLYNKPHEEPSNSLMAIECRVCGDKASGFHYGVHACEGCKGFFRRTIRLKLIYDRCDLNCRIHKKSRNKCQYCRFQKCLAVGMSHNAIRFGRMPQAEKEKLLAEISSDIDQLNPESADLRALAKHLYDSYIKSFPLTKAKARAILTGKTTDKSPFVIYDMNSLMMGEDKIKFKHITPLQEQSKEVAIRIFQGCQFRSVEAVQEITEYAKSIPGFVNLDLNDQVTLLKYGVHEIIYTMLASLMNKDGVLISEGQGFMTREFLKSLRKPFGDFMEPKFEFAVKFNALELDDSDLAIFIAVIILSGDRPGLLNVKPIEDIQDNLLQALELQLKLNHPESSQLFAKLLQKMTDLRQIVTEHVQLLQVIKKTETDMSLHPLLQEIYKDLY
# In short: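 Compounds dissolved in DMSO were added to PPARg UAS-bla HEK293H cells for 17 h at 37C, and reporter expression was quantified by fluorescence intensity after 1 h with LiveBLAzer B/G FRET substrate.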
# [14] = target: Nuclear receptor subfamily 1 group I member 2 (Homo sapiens) (UniProt O75469); assay: Human pregnane X receptor (PXR) activation by small molecules, qHTS assay (AID 1346985); further: nearly all actives have a fitted effect of over 40% in size; further: potency means the concentration at half of the fitted maximal effect
# In short: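 DPX-2 cells (HepG2 co-transfected with a PXR response element and a CYP3A4-promoter luciferase construct) were seeded at 2,000 per well, rested 5 hr at 37C, then exposed to DMSO-dissolved compounds for 24 hr. Activation was read as luciferase luminescence.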
# [15] = qHTS assay for small molecule disruptors of the mitochondrial membrane potential (AID 720635); further: potency means the concentration at half of the fitted maximal effect
# In short: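 Mitochondrial membrane potential tracked with Mito-MPS dye, red aggregates (ex 540/em 590 nm) against green monomers (ex 490/em 535 nm). Compound treatment 1 hr at 37C, dye 30 min in HepG2.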
# [16] = qHTS assay to test for compound auto fluorescence at 535 nm (green) in HEK293 cells (AID 720680)
# [17] = qHTS assay to test for compound auto fluorescence at 590 nm (red) in HepG2 cell free culture (AID 720684)
# In short: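 Plate contents were MEM with 10% FBS plus test compound or DMSO, no cells. Fluorescence was recorded with 540 nm excitation and 590 nm emission.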
# [18] = qHTS assay to identify small molecule antagonists of the thyroid receptor (TR) signaling pathway - cell viability counter screen (AID 743064); further: nearly all actives have a fitted effect of over 50% in size; further: potency means the concentration at half of the fitted maximal effect
# In short: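 Rat GH3 pituitary tumor cells stably expressing two TR response elements driving luciferase were plated, rested 4 h, then dosed with library compounds and T3 (1 nM final). After 23.5 h at 37 °C, CellTiter-Fluor was added for 30 min and fluorescence recorded.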
# [19] = qHTS assay to identify small molecule antagonists of the thyroid receptor (TR) signaling pathway (AID 743065); further: nearly all actives have a fitted effect of over 55% in size; further: potency means the concentration at half of the fitted maximal effect
# In short: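 Antagonism measured as loss of luciferase signal in GH3 cells stably carrying a TRE-luciferase reporter, co-treated with compound and T3 (1 nM final) for 23.5 h at 37 C. Viability was read in the same well by CellTiter-Fluor.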
# [20] = target: Glucocorticoid receptor (Homo sapiens) (UniProt P04150); assay: qHTS assay to identify small molecule agonists of the glucocorticoid receptor (GR) signaling pathway (AID 720691; active means well fitted activation curve with a large enough effect in the signal ratio in the repeat runs, not every such curve was filed as active; inconclusive means weak or mixed curves, or effect the other way; inactive means no such curve, though single readings can be large or run the other way; the % refers to the signal ratio)
# Sequence of Glucocorticoid receptor (Homo sapiens) (P04150 whole entry, looked up): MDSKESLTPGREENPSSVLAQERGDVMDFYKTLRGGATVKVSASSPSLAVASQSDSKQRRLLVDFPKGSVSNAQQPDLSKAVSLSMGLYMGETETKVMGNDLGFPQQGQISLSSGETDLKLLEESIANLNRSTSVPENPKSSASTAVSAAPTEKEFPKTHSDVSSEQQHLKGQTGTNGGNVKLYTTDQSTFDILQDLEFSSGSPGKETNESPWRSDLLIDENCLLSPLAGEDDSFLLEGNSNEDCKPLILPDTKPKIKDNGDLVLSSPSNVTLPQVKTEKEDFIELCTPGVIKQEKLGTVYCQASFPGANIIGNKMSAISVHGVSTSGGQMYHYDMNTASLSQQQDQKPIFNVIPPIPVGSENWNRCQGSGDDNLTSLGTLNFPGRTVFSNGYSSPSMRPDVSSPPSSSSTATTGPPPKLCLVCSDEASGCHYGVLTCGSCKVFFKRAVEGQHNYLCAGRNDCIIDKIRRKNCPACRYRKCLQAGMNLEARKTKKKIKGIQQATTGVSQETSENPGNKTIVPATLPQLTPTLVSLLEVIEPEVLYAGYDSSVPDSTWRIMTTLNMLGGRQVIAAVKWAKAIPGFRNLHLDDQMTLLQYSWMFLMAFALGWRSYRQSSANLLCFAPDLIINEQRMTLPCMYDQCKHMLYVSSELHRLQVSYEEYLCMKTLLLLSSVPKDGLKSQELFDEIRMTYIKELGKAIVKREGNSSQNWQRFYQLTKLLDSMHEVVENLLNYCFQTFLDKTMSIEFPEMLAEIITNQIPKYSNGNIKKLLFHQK
# In short: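 qHTS in GR-bla HeLa cells: 4 h settling at 37 C/5% CO2, 18 h compound incubation at 37 C, 2 h LiveBLAzer B/G FRET substrate at room temperature, fluorescence intensity measured.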
Structure (SMILES),Potency [1],outcome [2],Potency [3],Potency [4],Potency [5],Potency [6],Potency [7],Potency [8],Potency [9],Potency [10],Potency [11],Potency [12],Potency [13],Potency [14],Potency [15],Potency [16],outcome [17],Potency [18],Potency [19],Potency [20]
CCCC(C)C1(CC)C(=O)NC(=O)NC1=O (stereo not given),inactive,inactive,inactive,inactive,inactive,inactive,inactive,inactive,inactive,inactive,inactive,inactive,inactive,inactive,,,,,,
CCCCCc1cc(O)c2c(c1)OC(C)(C)[C@@H]1CCC(C)=C[C@@H]21,inactive,inactive,inactive,inactive,inactive,,10.6 µM (active),inactive,inactive,,inactive,9.44 µM (active),,7.94 µM (active),3.76 µM (active),inactive,inactive,13.3 µM (active),16.8 µM (active),
CCCCCCC(=O)O[C@H]1CC[C@H]2[C@@H]3CC[C@H]4CC(=O)C=C(C)[C@]4(C)[C@H]3CC[C@]12C,inactive,inactive,,inactive,inactive,,inactive,,6.74 µM [inconclusive] (active),2.11 µM (active),inactive,,inactive,inactive,,,inactive,inactive,inactive,inactive
CCC1C(C)=NN=C(c2ccc(OC)c(OC)c2)c2cc(OC)c(OC)cc21 (stereo not given),inactive,,inactive,inactive,,inactive,inactive,,inactive,inactive,inactive,inactive,inactive,,,,,inactive,,
CN(C)CCCCCCN(C)C (tested in a mixture with another compound),,inactive,inactive,,,inactive,inactive,inactive,,,,inactive,,,inactive,,,inactive,,inactive
COC([CH2][Hg])CNC(=O)c1ccccc1OCC(=O)O (stereo not given),inactive,inactive,inactive,inactive,inactive,,2.98 µM (active),inactive,inactive,inactive,inactive,,,inactive,inactive,inactive,inactive,,,inactive
CN1CCCC(=C(c2cccs2)c2cccs2)C1,,inactive,inactive,inactive,inactive,,,inactive,inactive,inactive,inactive,inactive,inactive,inactive,,inactive,inactive,,inactive,
O=C1C=C2C=C[C@@H]3C[C@@]2(O1)[C@H]1CCCCN31,inactive,inactive,inactive,inactive,inactive,7.5 µM (active),5.96 µM (active),,inactive,,,inactive,,,,inactive,inactive,11.9 µM (active),6.68 µM (active),inactive
C=C[C@H]1CN2CC[C@H]1C[C@@H]2[C@@H](O)c1ccnc2ccccc12,inactive,inactive,inactive,inactive,inactive,,,,,,,inactive,inactive,inactive,8.41 µM (active),inactive,inactive,,inactive,inactive
C/C(=C\c1csc(C)n1)[C@@H]1C[C@@H]2O[C@]2(C)CCC[C@H](C)[C@H](O)[C@@H](C)C(=O)C(C)(C)[C@@H](O)CC(=O)O1,inactive,inactive,inactive,,inactive,0.0019 µM (active),0.0038 µM (active),,,inactive,,inactive,inactive,7.94 µM (active),,inactive,inactive,,,inactive
C#CCN1CC(=O)N(COC(=O)C2C(C=C(C)C)C2(C)C)C1=O (stereo not given),inactive,inactive,inactive,inactive,inactive,inactive,inactive,inactive,inactive,inactive,inactive,inactive,inactive,inactive,,inactive,inactive,inactive,inactive,inactive
[H+].[H+].[Hg+2].[O-]B([O-])[O-].[c-]1ccccc1,inactive,inactive,,inactive,inactive,0.266 µM (active),0.335 µM (active),9.52 µM (active),30.1 µM [inconclusive] (active),,,,19 µM (active),,13.9 µM (active),inactive,inactive,1.06 µM (active),0.596 µM (active),
CCC1(c2ccccc2)C(=O)NC(=O)N(C(=O)c2ccccc2)C1=O (stereo not given),inactive,,inactive,inactive,inactive,inactive,,inactive,,,,inactive,,,23.7 µM (active),,inactive,inactive,,inactive
CC(C)CCC(=O)O[C@H]1CC[C@H]2[C@@H]3CCC4=CC(=O)CC[C@]4(C)[C@H]3CC[C@]12C,inactive,inactive,inactive,inactive,inactive,7.5 µM (active),inactive,inactive,4.77 µM [inconclusive] (active),0.0668 µM (active),inactive,inactive,inactive,inactive,,inactive,inactive,,29.8 µM (active),inactive

# Reference: PubChem BioAssay (Tox21)
